# Test results as given in the supplement of paper PMC7411054.
# Structures can show the parent of a compound that is named as a salt.
# Legend:
# Experiment in all cases: lowest phenotypically active concentration; higher = less potent
# Conditions in all cases: treatment time: 24 h
# [1] = test system: A549-GM130-SQSTM1
# Summary of the method: (§1)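 Fifteen reporter lines derived from A549, HepG2 and WPMY1 cells by gene editing, carrying BFP for segmentation plus GFP and RFP/FusionRed markers, were exposed to 0.3, 1, 3 or 9 µM for 24 h in four wells each and imaged live. Live-cell features from each well were normalised to solvent control wells. A well set counted as deviating when ≥3 of 4 wells lay beyond the 95th percentile of control Euclidean distances, and as reproducible when the median replicate Pearson correlation exceeded the 95th percentile of non-replicates. Phenotypic activity was assigned only when both criteria were met.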
# [2] = test system: A549-TUBA1B-RELA
# Summary of the method: as §1
# [3] = test system: HepG2-CANX-COX4
# Summary of the method: as §1
# [4] = test system: HepG2-ACTB-RAB5A
# Summary of the method: as §1
# [5] = test system: HepG2-TUBA1B-RELA
# Summary of the method: as §1
# [6] = test system: HepG2-TP53BP1-CLTA
# Summary of the method: as §1
# [7] = test system: A549-TP53BP1-CLTA
# Summary of the method: as §1
# [8] = test system: WPMY1-TP53BP1-CLTA
# Summary of the method: as §1
# [9] = test system: A549-ACTB-RAB5A
# Summary of the method: as §1
# [10] = test system: A549-CANX-COX4
# Summary of the method: as §1
smiles,measurement,setting,value
COc1ccc(S(=O)(=O)ON=C2C=C(C)C(=O)C(C)=C2)cc1,lowest phenotypically active concentration,[1],9 µM
same,lowest phenotypically active concentration,[2],9 µM
O=c1cc(N2CCOCC2)oc2c1ccc1ccccc12,lowest phenotypically active concentration,[1],3 µM
Cc1ccc(-n2sc3ccccc3c2=O)cc1,lowest phenotypically active concentration,[3],9 µM
Clc1ccc(C(c2ccc(Cl)cc2)[n+]2ccn(CC(OCc3ccc(Cl)cc3Cl)c3ccc(Cl)cc3Cl)c2)cc1 (configuration not stated) [Calmidazolium chloride],lowest phenotypically active concentration,[4],3 µM
same,lowest phenotypically active concentration,[5],3 µM
Cc1cc(C(=O)Nc2cccc(C(=O)Nc3cccc(C(F)(F)F)c3)c2)on1,lowest phenotypically active concentration,[3],1 µM
O=C1NN(c2ccc(F)c(Cl)c2)C(=O)/C1=C\c1ccc([N+](=O)[O-])o1,lowest phenotypically active concentration,[1],3 µM
CCOc1nc(NC(=O)Cc2cc(OC)ccc2OC)cc(N)c1C#N,lowest phenotypically active concentration,[2],9 µM
C[C@H](NC(=O)[C@@H](O)c1cc(F)cc(F)c1)C(=O)N[C@@H]1C(=O)N(C)c2ccccc2-c2ccccc21,lowest phenotypically active concentration,[3],1 µM
CC(C)(C)c1ccc(C(=O)Nc2cn3cc(-n4ccnc4)ccc3n2)cc1,lowest phenotypically active concentration,[4],3 µM
C[C@@H]1CN(Cc2ccc(F)cc2)[C@@H](C)CN1C(=O)c1cc2c(C(=O)C(=O)N(C)C)cn(C)c2cc1Cl [SCIO 469 hydrochloride],lowest phenotypically active concentration,[4],9 µM
same,lowest phenotypically active concentration,[3],1 µM
same,lowest phenotypically active concentration,[6],9 µM
same,lowest phenotypically active concentration,[5],9 µM
Nc1nnc(Sc2ncc([N+](=O)[O-])s2)s1,lowest phenotypically active concentration,[2],9 µM
COc1cc(-c2cn(C)c(=O)c3cnccc23)c(OC)cc1CN(C)C,lowest phenotypically active concentration,[7],9 µM
same,lowest phenotypically active concentration,[4],9 µM
same,lowest phenotypically active concentration,[5],9 µM
CC1=C(/C=C/C(C)=C/C=C/C(C)=C/C(=O)O)C(C)(C)CCC1 [isotretinoin],lowest phenotypically active concentration,[3],≤ 0.3 µM
same,lowest phenotypically active concentration,[8],3 µM
CC(C)N(CCCNC(=O)Nc1ccc(C(C)(C)C)cc1)C[C@H]1O[C@@H](n2ccc3c(N)ncnc32)[C@H](O)[C@@H]1O,lowest phenotypically active concentration,[4],9 µM
same,lowest phenotypically active concentration,[6],1 µM
same,lowest phenotypically active concentration,[5],≤ 0.3 µM
COc1ccc(CC2c3cc(OC)c(OC)cc3CC[N+]2(C)CCC(=O)OCCCCCOC(=O)CC[N+]2(C)CCc3cc(OC)c(OC)cc3C2Cc2ccc(OC)c(OC)c2)cc1OC (configuration not stated) [Atracurium besilate],lowest phenotypically active concentration,[3],9 µM
O=C(O)COc1ccc(Br)cc1/C=C1\SC(=S)N(Cc2cccnc2)C1=O,lowest phenotypically active concentration,[1],9 µM
C[C@H](NC(=O)c1sccc1OCc1ccc(Cl)cc1)c1ccccc1,lowest phenotypically active concentration,[7],9 µM
same,lowest phenotypically active concentration,[8],3 µM
O=C(Nc1ccccc1)N1CCN(c2nc(-c3ccccc3)ns2)CC1,lowest phenotypically active concentration,[3],9 µM
same,lowest phenotypically active concentration,[6],9 µM
same,lowest phenotypically active concentration,[5],9 µM
NS(=O)(=O)c1cc2c(cc1C(F)(F)F)NC(Cc1ccccc1)NS2(=O)=O (configuration not stated) [bendroflumethiazide],lowest phenotypically active concentration,[3],3 µM
Nc1ncnc2c1c(COc1cccc(Cl)c1)nn2C1CCOCC1,lowest phenotypically active concentration,[6],9 µM
C#CCN[C@@H]1CCc2ccccc21 [rasagiline],lowest phenotypically active concentration,[6],9 µM
same,lowest phenotypically active concentration,[5],9 µM
same,lowest phenotypically active concentration,[8],9 µM
O=c1cc(-c2ccc(O)cc2)oc2cc(O)cc(O)c12 [Apigenin],lowest phenotypically active concentration,[6],9 µM
same,lowest phenotypically active concentration,[5],9 µM
same,lowest phenotypically active concentration,[8],3 µM
c1ccc(-c2cnn3cc(-c4ccc(OCCN5CCOCC5)cc4)cnc23)cc1,lowest phenotypically active concentration,[5],3 µM
CN/C(=C/[N+](=O)[O-])NCCSCc1csc(CN(C)C)n1 [nizatidine],lowest phenotypically active concentration,[6],1 µM
CN(C)CCOC(c1ccccc1)c1ccccc1 [diphenhydramine],lowest phenotypically active concentration,[8],9 µM
O=C(Nc1ccccc1)N1CCC(Cc2cnc3ccccc3c2)CC1,lowest phenotypically active concentration,[6],9 µM
same,lowest phenotypically active concentration,[5],9 µM
Cc1nc[nH]c1C1CCN(c2nc3cccc4c3n2CCC4=O)CC1,lowest phenotypically active concentration,[6],9 µM
O=S(=O)(NCCCCCCc1ccccc1)c1cccc2c(Cl)cccc12,lowest phenotypically active concentration,[5],≤ 0.3 µM
Cc1cc2c(s1)Nc1ccccc1N=C2N1CCN(C)CC1 [Olanzapine],lowest phenotypically active concentration,[5],9 µM
COc1ccc2c3c(c(=O)n(C)c2c1OC)C=CC(C)(C)O3 [Veprisine],lowest phenotypically active concentration,[8],9 µM
COc1cc2nc(N3CCN(C(=O)c4ccco4)CC3)nc(N)c2cc1OC [prazosin],lowest phenotypically active concentration,[3],9 µM
same,lowest phenotypically active concentration,[5],9 µM
CS(=O)(=O)c1ccc(-c2nnc(/C=C/c3nnc(-c4ccc(C#N)cc4)o3)n2-c2ccccc2Cl)nc1,lowest phenotypically active concentration,[8],9 µM
COc1ccc(CCN(C)CCCC(C#N)(c2ccc(OC)c(OC)c2)C(C)C)cc1OC (configuration not stated) [verapamil],lowest phenotypically active concentration,[9],9 µM
same,lowest phenotypically active concentration,[1],9 µM
same,lowest phenotypically active concentration,[2],9 µM
O=S(c1ccccc1)c1ccc2nnnn2n1 (configuration not stated),lowest phenotypically active concentration,[9],9 µM
O=C(O)/C(Cc1ccccc1[N+](=O)[O-])=N\Nc1nc(-c2ccc(Cl)c(Cl)c2)cs1,lowest phenotypically active concentration,[8],9 µM
CC(C)C(=O)Nc1ncc(-c2cc(C(F)F)nn2-c2c(Cl)cccc2Cl)s1,lowest phenotypically active concentration,[9],≤ 0.3 µM
same,lowest phenotypically active concentration,[4],3 µM
same,lowest phenotypically active concentration,[3],9 µM
C=C[C@H]1CN2CC[C@H]1C[C@H]2[C@H](O)c1ccnc2ccc(OC)cc12 [Quinine dihydrochloride],lowest phenotypically active concentration,[9],9 µM
same,lowest phenotypically active concentration,[1],3 µM
Fc1ccc(Cl)cc1-c1nc(Nc2ccncc2)c2nccnc2n1,lowest phenotypically active concentration,[8],9 µM
CCN1CCN(C(c2cccnc2)c2cc(Cl)c3cccnc3c2O)CC1 (configuration not stated),lowest phenotypically active concentration,[10],3 µM
same,lowest phenotypically active concentration,[7],3 µM
same,lowest phenotypically active concentration,[4],9 µM
same,lowest phenotypically active concentration,[3],9 µM
same,lowest phenotypically active concentration,[6],9 µM
same,lowest phenotypically active concentration,[5],9 µM
same,lowest phenotypically active concentration,[8],9 µM
C/C(=C/c1ccc(C(=O)O)cc1)c1ccc2c(c1)C(C)(C)CCC2(C)C,lowest phenotypically active concentration,[8],3 µM
CCN1CCN(c2cc(-c3ccc(F)cc3)c3c(n2)CCCCCC3)CC1 [blonanserin],lowest phenotypically active concentration,[7],9 µM
same,lowest phenotypically active concentration,[4],9 µM
same,lowest phenotypically active concentration,[3],9 µM
same,lowest phenotypically active concentration,[6],3 µM
same,lowest phenotypically active concentration,[5],3 µM
same,lowest phenotypically active concentration,[8],9 µM
COc1cc([C@@H]2c3cc4c(cc3[C@@H](O[C@@H]3O[C@@H]5CO[C@@H](C)O[C@H]5[C@H](O)[C@H]3O)[C@H]3COC(=O)[C@H]23)OCO4)cc(OC)c1O [etoposide],lowest phenotypically active concentration,[10],1 µM
same,lowest phenotypically active concentration,[7],≤ 0.3 µM
same,lowest phenotypically active concentration,[4],1 µM
same,lowest phenotypically active concentration,[3],1 µM
same,lowest phenotypically active concentration,[6],≤ 0.3 µM
same,lowest phenotypically active concentration,[5],1 µM
same,lowest phenotypically active concentration,[8],1 µM
CCOc1cc(N2CCC(O)CC2)ccc1Nc1ncc2c(n1)N(C)c1ccccc1C(=O)N2C,lowest phenotypically active concentration,[10],9 µM
same,lowest phenotypically active concentration,[7],9 µM
same,lowest phenotypically active concentration,[4],3 µM
same,lowest phenotypically active concentration,[3],3 µM
same,lowest phenotypically active concentration,[6],9 µM
same,lowest phenotypically active concentration,[5],3 µM
same,lowest phenotypically active concentration,[8],3 µM
CC[C@H](C)[C@H](NC(=O)OCc1ccccc1)C(=O)N[C@@H](CCC(=O)OC(C)(C)C)C(=O)N[C@@H](C)C(=O)N[C@H](C=O)CC(C)C,lowest phenotypically active concentration,[10],≤ 0.3 µM
same,lowest phenotypically active concentration,[7],≤ 0.3 µM
same,lowest phenotypically active concentration,[4],≤ 0.3 µM
same,lowest phenotypically active concentration,[3],≤ 0.3 µM
same,lowest phenotypically active concentration,[6],≤ 0.3 µM
same,lowest phenotypically active concentration,[5],≤ 0.3 µM
same,lowest phenotypically active concentration,[8],≤ 0.3 µM
Cc1nc(NC(=O)N2CCC[C@H]2C(N)=O)sc1-c1csc(C(C)(C)C)n1,lowest phenotypically active concentration,[7],9 µM
same,lowest phenotypically active concentration,[4],3 µM
same,lowest phenotypically active concentration,[3],3 µM
same,lowest phenotypically active concentration,[6],3 µM
same,lowest phenotypically active concentration,[5],3 µM
same,lowest phenotypically active concentration,[8],3 µM
N#Cc1c(NC(=O)c2cccc3ccccc23)sc2c1CCCC2,lowest phenotypically active concentration,[10],≤ 0.3 µM
same,lowest phenotypically active concentration,[7],≤ 0.3 µM
same,lowest phenotypically active concentration,[4],≤ 0.3 µM
same,lowest phenotypically active concentration,[3],≤ 0.3 µM
same,lowest phenotypically active concentration,[6],≤ 0.3 µM
same,lowest phenotypically active concentration,[5],≤ 0.3 µM
same,lowest phenotypically active concentration,[8],≤ 0.3 µM
Oc1ccc(Nc2nc(-c3ccc(Cl)cc3)cs2)cc1,lowest phenotypically active concentration,[10],3 µM
same,lowest phenotypically active concentration,[7],9 µM
same,lowest phenotypically active concentration,[3],9 µM
same,lowest phenotypically active concentration,[8],9 µM
CC(C)CCN1c2nc(Nc3cc(F)c(O)c(F)c3)ncc2N(C)C(=O)C1C (configuration not stated),lowest phenotypically active concentration,[7],3 µM
same,lowest phenotypically active concentration,[4],3 µM
same,lowest phenotypically active concentration,[3],3 µM
same,lowest phenotypically active concentration,[6],3 µM
same,lowest phenotypically active concentration,[5],3 µM
same,lowest phenotypically active concentration,[8],≤ 0.3 µM
COc1cc2c(NC3CCN(C(C)C)CC3)nc(C3CCCCC3)nc2cc1OCCCN1CCCC1,lowest phenotypically active concentration,[10],3 µM
same,lowest phenotypically active concentration,[7],3 µM
same,lowest phenotypically active concentration,[4],1 µM
same,lowest phenotypically active concentration,[3],3 µM
same,lowest phenotypically active concentration,[6],1 µM
same,lowest phenotypically active concentration,[5],≤ 0.3 µM
same,lowest phenotypically active concentration,[8],1 µM
